# Data from PubChem BioAssay AID1053126 (Broad Institute, 2014).
# Measured potencies and affinities stand elsewhere. The source made the active and inactive calls.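 The calls were made as follows: active = cell killing with a fitted half-effect concentration at or below twice the top valid dose; inconclusive = flat curve with 30 to 70 percent drop, or poor fit; inactive = the rest.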
# Experiment: viability loss in HEK293T kidney cells – cell-based, ATP luminescence, cherry-pick, set 6, cytotoxicity control, dose response (AID 1053126)
# Conditions: CellTiter-Glo ATP luminescence, 72 h; series mostly up to 26 µM
row,Compound,outcome
1,CCOC(=O)C(NC(=O)c1ccccc1)(OCC1(CC)COC1)C(F)(F)F (stereo unspecified),inactive
2,Cc1cc(C)nc(SCC(=O)Nc2ccc(S(=O)(=O)Nc3onc(C)c3C)cc2)n1,inactive
3,CC(=O)Oc1ccc2cc(-c3nc4ccccc4n3C)c(=O)oc2c1,inactive
4,Cc1ccc(-c2nc3ccsc3c(=O)[nH]2)cc1,inactive
5,CCOC(=O)c1oc2c(CN3CCN(CCO)CC3)c(O)c(CC)cc2c(=O)c1-c1nc2ccccc2s1,inactive
6,Cc1cccn2c(=O)c3cc(C(=O)NCCN4CCOCC4)c(=N)n(CCc4ccccc4)c3nc12,inactive
7,[O-]/[N+](=C/c1ccccc1)c1ccccc1,inactive
8,N#Cc1c2ccc(OCC(N)=O)cc2n2ccccc12,inactive
9,CCC(C)NC(=S)N1CCN(Cc2ccc3c(c2)OCO3)CC1 (stereo unspecified),inactive
10,CSc1ccc(Cn2c(C)c(C(=O)NCc3cccc(Cl)c3)sc2=O)cc1,inactive
11,CC1CCCCN1Cc1c(O)ccc2c(=O)c(-c3nc4ccccc4s3)coc12 (stereo unspecified),inactive
12,CCOc1ccc(S(=O)(=O)Nc2ccc(C(=O)N(CC)CC(=O)NCc3cccs3)cc2)cc1,inactive
13,Clc1ccccc1C1=CC(c2ccco2)n2ncnc2N1 (stereo unspecified),inactive
14,COc1ccccc1C(=O)c1cc2ccc(O)cc2oc1=O,inactive
15,CCOc1ccc2nc(NCCCNC(=O)c3cc(OC)c(OC)c(OC)c3)c(C#N)cc2c1,inactive
16,CCNc1nc2nc3ccc(C)cn3c(=O)c2cc1C(=O)NCC1CCCO1 (stereo unspecified),inactive
17,CCC(=O)NCCCNc1nc2c(C)cccc2cc1C#N,inactive
18,COc1cc(C2C3=C(CC(C)(C)CC3=O)N(C)C3=C2C(=O)CC(C)(C)C3)cc(Br)c1O,inactive
19,COc1ccc(C2CC(c3ccccc3)=NN2c2ccc(C(N)=O)cc2)cc1 (stereo unspecified),inactive
20,N=c1oc2cc(O)ccc2cc1C(=O)Nc1nc2ccccc2s1,inactive
21,COc1ccc(C2C3=C(CCCC3=O)N(CC(=O)O)C3=C2C(=O)CCC3)cc1Cl,inactive
